Source: PubChem BioAssay (Tox21)
Records with an inconclusive call do not appear. The source made the active and inactive calls. Unless noted, calls come from the whole dose curve; as a rule, active = well fitted curve in the direction sought with a large enough effect in the repeat runs; inconclusive = weak or mixed curves; inactive = no such curve, though single readings can be large; an effect the other way counts as inactive or inconclusive.

Tests used:
[1] = qHTS assay to identify small molecule antagonists of the estrogen receptor alpha (ER-alpha) signaling pathway using the BG1 cell line in the presence of 0.1 nM 17-beta-estradiol - cell viability counter screen (AID 1259241); note: nearly all actives have a fitted effect of over 40% in size
Method in brief: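 Live-cell protease activity (CellTiter-Fluor fluorescence, 30 min) was read in the same wells after VM7Luc4E2 cells had been exposed to compounds with 0.1 nM 17beta-estradiol for 22 hr at 37C.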

[2] = qHTS assay to identify small molecule antagonists of the androgen receptor (AR) signaling pathway using the MDA cell line in the presence of 0.5 nM R1881 - cell viability counter screen (AID 1259242); note: nearly all actives have a fitted effect of over 45% in size
Method in brief: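 Human breast carcinoma MDA-kb2 cells, cultured without CO2, receive compounds alongside 0.5 nM (final) R1881 agonist. After 16 hr at 37C, viability is taken as live-cell protease signal.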

[3] = qHTS assay to identify small molecule HDAC inhibitors (AID 1259364);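 note: wild-type HCT-116 cells with endogenous class I/II HDAC activity; top concentration of the series differs between compounds; nearly all actives have a fitted effect of over 45% in size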
Method in brief: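 After a 2 hr compound incubation (37C, 5% CO2), HCT-116 cells seeded at 1,500/well the day before received HDAC-Glo reagent; signal read as luminescence after 30 min at room temperature.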

[4] = qHTS assay to identify small molecule HDAC inhibitors - cell viability counter screen (AID 1259365); note: series mostly up to about 92 µM; nearly all actives have a fitted effect of over 50% in size
Method in brief: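 HCT-116 (wild type), 1,500 cells/well, overnight 37C/5% CO2; compound in DMSO 2hr; CellTiter-Glo 30min RT; luminescence read.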

[5] = qHTS assay to identify small molecule agonists of the sonic hedgehog signaling (Shh) pathway - cell viability counter screen (AID 1259366); note: nearly all actives have a fitted effect of over 50% in size
Method in brief: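 CellTiter-Fluor fluorescence read-out, 1 hr at 37C, added after 23hr compound exposure. Cells: 3T3 Gli1-Luc, an NIH/3T3 clone with stably integrated Gli1-Luc reporter, plated 4hr before compound.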

[6] = qHTS assay to identify small molecule agonists of the sonic hedgehog signaling (Shh) pathway (AID 1259368; calls by dose curve;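 note: NIH/3T3-derived 3T3Gli1-Luc cells carrying a stable Gli1-driven firefly luciferase reporter; series mostly up to about 92 µM; nearly all actives have a fitted effect of over 15% in size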)
Method in brief: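 Stable NIH/3T3 Gli1-Luc reporter clone; 24 hr cpd exposure after a 4 hr settling period; luminescence endpoint.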

[7] = molecular target: Estrogen receptor beta (Homo sapiens) (UniProt Q92731); assay: qHTS assay to identify small molecule agonists of the estrogen receptor beta (ER-beta) signaling pathway (AID 1259377; active = well fitted activation curve with a large enough effect in the signal ratio in the repeat runs, not every such curve was filed as active; the % refers to the signal ratio)
Estrogen receptor beta (Homo sapiens), sequence (Q92731 whole entry, looked up): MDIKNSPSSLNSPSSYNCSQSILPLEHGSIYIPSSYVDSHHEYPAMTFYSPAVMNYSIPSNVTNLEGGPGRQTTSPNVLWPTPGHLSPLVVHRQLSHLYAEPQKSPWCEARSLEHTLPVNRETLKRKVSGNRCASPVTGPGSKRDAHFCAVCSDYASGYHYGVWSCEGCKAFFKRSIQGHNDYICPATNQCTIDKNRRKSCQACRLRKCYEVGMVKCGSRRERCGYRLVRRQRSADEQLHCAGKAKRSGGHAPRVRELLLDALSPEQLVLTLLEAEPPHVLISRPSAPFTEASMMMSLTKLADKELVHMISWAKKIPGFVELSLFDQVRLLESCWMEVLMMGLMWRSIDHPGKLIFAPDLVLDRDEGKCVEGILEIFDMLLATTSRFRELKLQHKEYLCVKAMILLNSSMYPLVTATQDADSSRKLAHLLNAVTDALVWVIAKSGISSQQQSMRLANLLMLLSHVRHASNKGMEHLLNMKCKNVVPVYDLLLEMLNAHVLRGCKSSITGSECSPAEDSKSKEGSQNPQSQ
Method in brief: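 Beta-lactamase reporter readout: fluorescence of LiveBLAzer B/G FRET substrate after 2 h at room temperature, following 16 h compound treatment of ER-beta-UAS-bla HEK293T cells at 37C in 2% charcoal-stripped FBS medium.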

[8] = molecular target: Estrogen receptor beta (Homo sapiens) (UniProt Q92731); assay: qHTS assay to identify small molecule antagonists of the estrogen receptor beta (ER-beta) signaling pathway (AID 1259378; active = well fitted inhibition curve with a large enough effect in the signal ratio in the repeat runs, not every such curve was filed as active; the % refers to the signal ratio)
Method in brief: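 ER-beta-UAS-bla HEK293T cells in 2% charcoal-stripped FBS medium treated with compound plus 1nM final 17-beta-estradiol for 16 hr at 37C. Beta-lactamase reporter read by FRET substrate fluorescence after 2 hours at room temperature.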

[9] = qHTS assay to identify small molecule agonists of the androgen receptor (AR) signaling pathway in the presence of an antagonist - cell viability counter screen (AID 1259379); note: nearly all actives have a fitted effect of over 25% in size; note: potency is the fitted concentration of half-maximal effect
Method in brief: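 Counter screen for cell viability run in parallel with the AR agonist-mode luciferase assay. MDA-kb2 cells were co-treated with nilutamide (3.0uM final) and compounds, then incubated 16 hr at 37C, and CellTiter-Fluor fluorescence was measured.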

[10] = qHTS assay to identify small molecule agonists of the estrogen receptor beta (ER-beta) signaling pathway - cell viability counter screen (AID 1259380); note: nearly all actives have a fitted effect of over 30% in size
Method in brief: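 In this qHTS counter screen, HEK293T cells carrying an ER-beta/UAS beta-lactamase reporter, grown in 2% charcoal-stripped FBS, received compound for 16 hr; ATP-based CellTiter-Glo luminescence was then read after 30 min at room temperature.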

[11] = qHTS assay to identify small molecule antagonists of the estrogen receptor beta (ER-beta) signaling pathway - cell viability counter screen (AID 1259382); note: series mostly up to about 92 µM; nearly all actives have a fitted effect of over 55% in size
Method in brief: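 HEK293T ER-beta-UAS-bla, 2% charcoal-stripped FBS; compounds + 1nM E2 16 hr 37C; CellTiter-Glo luminescence, 30 min RT.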

[12] = qHTS assay to identify small molecule antagonists of the sonic hedgehog signaling (Shh) pathway - cell viability counter screen (AID 1259367); note: nearly all actives have a fitted effect of over 55% in size
Method in brief: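 Tox21 library chemicals were tested on a Gli1-Luc NIH/3T3 clone (2,000 cells/well) stimulated by conditioned medium; viability was quantified as fluorescence from CellTiter-Fluor reagent added at 23 hr.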

[13] = qHTS assay to identify small molecule agonists or antagonists of the thyroid stimulating hormone receptor (TSHR) signaling pathway - wild type cell line counter screen (AID 1259384; calls by dose curve)
Method in brief: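 Wild-type Hek293 cells, 800/well, 18 h at 37C, then compound with Ro20-1724 for 30 min RT. cAMP by HTRF (cAMP-d2/anti-cAMP cryptate), 1 h RT, fluorescence read. 15 concentrations, triplicates.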

[14] = molecular target: Thyrotropin receptor (Homo sapiens) (UniProt P16473); assay: qHTS assay to identify small molecule antagonists of the thyroid stimulating hormone receptor (TSHR) signaling pathway (AID 1259385; calls by dose curve; note: nearly all actives have a fitted effect of over 20% in size)
Thyrotropin receptor (Homo sapiens), sequence (P16473 whole entry, looked up): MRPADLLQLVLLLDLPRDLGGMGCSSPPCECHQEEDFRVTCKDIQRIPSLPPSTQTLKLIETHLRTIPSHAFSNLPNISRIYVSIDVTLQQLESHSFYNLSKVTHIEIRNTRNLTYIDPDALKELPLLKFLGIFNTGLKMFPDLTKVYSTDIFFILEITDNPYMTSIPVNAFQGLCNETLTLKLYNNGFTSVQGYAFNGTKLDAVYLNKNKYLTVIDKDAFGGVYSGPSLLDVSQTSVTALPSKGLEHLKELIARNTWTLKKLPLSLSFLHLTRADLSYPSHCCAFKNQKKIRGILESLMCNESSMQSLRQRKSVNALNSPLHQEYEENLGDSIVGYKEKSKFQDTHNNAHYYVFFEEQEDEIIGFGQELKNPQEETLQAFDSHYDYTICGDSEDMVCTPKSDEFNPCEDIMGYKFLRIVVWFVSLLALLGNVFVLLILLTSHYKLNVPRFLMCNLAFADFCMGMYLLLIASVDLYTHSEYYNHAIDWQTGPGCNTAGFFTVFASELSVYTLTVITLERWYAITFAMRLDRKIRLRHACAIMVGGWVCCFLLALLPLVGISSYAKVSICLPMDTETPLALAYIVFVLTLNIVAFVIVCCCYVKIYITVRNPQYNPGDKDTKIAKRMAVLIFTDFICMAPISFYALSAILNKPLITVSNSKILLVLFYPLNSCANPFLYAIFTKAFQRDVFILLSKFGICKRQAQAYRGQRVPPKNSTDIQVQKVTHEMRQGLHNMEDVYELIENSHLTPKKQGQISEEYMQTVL
Method in brief: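 TSHR-HEK293 cells (800/well) plated 18 h, then compounds with Ro20-1724 and TSH at 1.5 ng/mL final, 30 min at room temperature. cAMP quantified by HTRF (cAMP-d2/anti-cAMP-cryptate, 1 h); 15 concentrations in triplicate.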

[15] = molecular target: Estrogen receptor (Homo sapiens) (UniProt P03372); assay: qHTS assay to identify small molecule antagonists of the estrogen receptor alpha (ER-alpha) signaling pathway using the BG1 cell line in the presence of 0.1 nM 17-beta-estradiol (AID 1259244); note: nearly all actives have a fitted effect of over 50% in size
Estrogen receptor (Homo sapiens), sequence (P03372 whole entry, looked up): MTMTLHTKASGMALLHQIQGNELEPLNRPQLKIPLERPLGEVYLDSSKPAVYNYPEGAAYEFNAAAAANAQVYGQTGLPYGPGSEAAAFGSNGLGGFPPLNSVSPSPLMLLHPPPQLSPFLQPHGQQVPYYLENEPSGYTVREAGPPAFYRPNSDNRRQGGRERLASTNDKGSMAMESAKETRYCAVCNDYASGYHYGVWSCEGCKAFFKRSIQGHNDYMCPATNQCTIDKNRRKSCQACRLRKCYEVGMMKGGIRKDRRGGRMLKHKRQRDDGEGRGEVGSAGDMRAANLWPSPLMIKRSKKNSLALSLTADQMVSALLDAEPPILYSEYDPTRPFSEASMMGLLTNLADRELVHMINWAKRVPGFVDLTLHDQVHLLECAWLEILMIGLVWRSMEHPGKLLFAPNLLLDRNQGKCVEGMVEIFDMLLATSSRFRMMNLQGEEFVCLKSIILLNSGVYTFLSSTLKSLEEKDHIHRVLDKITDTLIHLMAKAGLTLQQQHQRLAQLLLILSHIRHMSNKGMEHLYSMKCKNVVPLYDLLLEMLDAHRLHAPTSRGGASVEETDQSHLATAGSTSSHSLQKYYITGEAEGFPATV
Method in brief: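 Seeding of stripped-serum-adapted VM7Luc4E2 cells, 24 h attachment, compound transfer, then 0.1 nM final 17beta-estradiol; after 22 h incubation, ONE-Glo reagent and luminescence reading.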

[16] = qHTS assay to identify small molecule phospholipidosis (PLD) inducers (AID 1259344; active = well fitted curve in the direction sought with a large enough effect; an effect the other way counts as inactive or inconclusive)
Method in brief: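 Image-based: LipidTOX Red pit count/intensity per well and per cell; HepG2, 24 h compound at 37 C, PFA fixation, Hoechst counterstain.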

[17] = molecular target: Estrogen receptor (Homo sapiens) (UniProt P03372); assay: qHTS assay to identify small molecule agonists of the estrogen receptor alpha (ER-alpha) signaling pathway in the presence of an antagonist (AID 1259383; calls by dose curve; note: top concentration of the series differs between compounds; nearly all actives have a fitted effect of over 15% in size)
Method in brief: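 ER-alpha agonism measured under antagonist challenge: 10.0nM ICI-182,780 (final) plus compound, 15 concentrations, 22hr, VM7Luc4E2 ERE-luciferase cells. Read by luminescence.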

[18] = molecular target: Androgen receptor (Homo sapiens) (UniProt P10275); assay: qHTS assay to identify small molecule antagonists of the androgen receptor (AR) signaling pathway using the MDA cell line in the presence of 0.5 nM R1881 (AID 1259243); note: nearly all actives have a fitted effect of over 50% in size
Androgen receptor (Homo sapiens), sequence (P10275 whole entry, looked up): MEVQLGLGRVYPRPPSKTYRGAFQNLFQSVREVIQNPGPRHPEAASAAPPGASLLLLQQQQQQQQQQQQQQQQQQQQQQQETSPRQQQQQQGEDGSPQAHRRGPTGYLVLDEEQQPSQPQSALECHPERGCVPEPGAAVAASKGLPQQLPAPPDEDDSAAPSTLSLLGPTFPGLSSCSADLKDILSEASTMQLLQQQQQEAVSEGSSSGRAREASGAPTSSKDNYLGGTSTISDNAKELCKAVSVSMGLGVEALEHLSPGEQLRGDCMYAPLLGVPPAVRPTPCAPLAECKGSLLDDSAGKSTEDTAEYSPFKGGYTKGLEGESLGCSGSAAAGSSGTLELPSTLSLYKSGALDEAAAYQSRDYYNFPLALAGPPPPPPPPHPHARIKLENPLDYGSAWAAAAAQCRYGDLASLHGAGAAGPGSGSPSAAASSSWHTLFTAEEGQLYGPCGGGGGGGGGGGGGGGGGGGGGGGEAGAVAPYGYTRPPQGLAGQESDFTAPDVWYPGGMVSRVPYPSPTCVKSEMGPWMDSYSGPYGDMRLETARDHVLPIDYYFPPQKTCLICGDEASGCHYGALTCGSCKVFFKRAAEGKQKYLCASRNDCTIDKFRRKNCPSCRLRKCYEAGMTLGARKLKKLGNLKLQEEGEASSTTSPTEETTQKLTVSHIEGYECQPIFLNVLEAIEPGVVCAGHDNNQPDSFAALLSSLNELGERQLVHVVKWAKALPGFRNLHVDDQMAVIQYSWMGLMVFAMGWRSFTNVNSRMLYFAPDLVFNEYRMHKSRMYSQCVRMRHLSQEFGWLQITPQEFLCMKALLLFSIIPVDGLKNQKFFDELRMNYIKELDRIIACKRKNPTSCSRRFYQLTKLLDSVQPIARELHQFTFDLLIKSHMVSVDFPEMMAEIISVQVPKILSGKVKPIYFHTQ
Method in brief: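 Cells: MDA-kb2 (MMTV-luc). Stimulus: 0.5 nM R1881. Time: 16 hr, 37C, no CO2. Detection: ONE-Glo luminescence after 30 min at RT.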

[19] = qHTS assay to identify small molecule antagonists of the sonic hedgehog signaling (Shh) pathway (AID 1259369; calls by dose curve; note: nearly all actives have a fitted effect of over 45% in size)
Method in brief: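 Gli1 transcriptional reporter (firefly Luc) in NIH/3T3 background, conditioned-medium activated. 24hr exposure, luminescence endpoint.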

[20] = molecular target: Androgen receptor (Homo sapiens) (UniProt P10275); assay: qHTS assay to identify small molecule agonists of the androgen receptor (AR) signaling pathway in the presence of an antagonist (AID 1259381; calls by dose curve; note: nearly all actives have a fitted effect of over 15% in size)
Method in brief: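 AR antagonist background: nilutamide 3.0uM final. Cell line: MDA-kb2, MMTV-driven luciferase, responsive to both AR and GR. Exposure 16hr, 37C, no CO2; ONE-Glo luminescence.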

Measured: Potency

C=CC(OCC)OCC
inactive: [1] | [2] | [3] | [4] | [5] | [6] | [7] | [8] | [9] | [10] | [11]

CCCCCCCCCCl
not listed: [15] | [16] | [17] | [18] | [19] | [20]
inactive: all other assays above

CC(=O)Nc1ccc(S(=O)(=O)Nc2ccc([N+](=O)[O-])cc2)cc1
inactive: [2] | [15] | [16] | [3] | [4] | [6] | [10] | [17] | [13] | [14]
active: [9] 23.7 µM

Nc1ccc2cc(S(=O)(=O)O)cc(O)c2c1
not listed: [1] | [7] | [8] | [9] | [13] | [14] | [16]
inactive: all other assays above

c1ccc2c(c1)ccc1c3ccccc3ccc21
not listed: [3] | [15] | [16] | [17] | [18] | [20]
inactive: all other assays above

CC(=O)Nc1cccc(C)c1
not listed: [7] | [8] | [9] | [10] | [15] | [16] | [18] | [20]
inactive: all other assays above

CC1COc2ccccc2N1 (stereo unspecified)
not listed: [7] | [8] | [15] | [16] | [17] | [18] | [20]
inactive: all other assays above

C[Si](C)(C)C
not listed: [7] | [8] | [15] | [16] | [17] | [18] | [20]
inactive: all other assays above
